# Assay results as given in the supplement of paper PMC10720658.
# ± gives the standard deviation of the averaged measurements.
# System: AEK1 (Tb927.3.2440)
# Experiment: percent reduction in TR-FRET probe signal relative to DMSO control; higher = stronger displacement of ATP-site probe (binding)
# Conditions: 1 µM; incubation time 1 h
row,Compound,percent reduction in TR-FRET probe signal
1,CCN1CCN(Cc2ccc(-c3cc4c(N[C@H](C)c5ccccc5)ncnc4[nH]3)cc2)CC1,12.6 ± 16%
2,CCCCCCCCCCCCCCCCOP(=O)([O-])OCC[N+](C)(C)C [Miltefosine],4.96 ± 18%
3,Cc1cc(Nc2cc(CN3CCOCC3)c3nc(C)c(Cc4ccc(Cl)cc4F)n3n2)n[nH]1,49 ± 10%
4,CNC(=O)c1cc(COc2nnc(Nc3ccc(Cl)cc3)c3ccoc23)ccn1 [Telatinib],-1.95 ± 4.8%
5,C[C@@H]1CCN(C(=O)CC#N)C[C@@H]1N(C)c1ncnc2[nH]ccc12.O=C(O)CC(O)(CC(=O)O)C(=O)O,-1.47 ± 8.1%
6,COc1cc(Nc2ncc(F)c(Nc3ccc4c(n3)N(COP(=O)(O)O)C(=O)C(C)(C)O4)n2)cc(OC)c1OC [Fostamatinib (R788)],31.3 ± 1.3%
7,COCCOc1cnc2ccn([C@H](C)c3nnc4c(F)cc(-c5cnn(C)c5)cn34)c(=O)c2c1,5.44 ± 17%
8,Oc1cc(O)cc(/C=C/c2ccc(O)c(O)c2)c1 [Piceatannol],44.1 ± 8%
9,CC(C)(C)NS(=O)(=O)c1cncc(-c2cc(F)c3nc(N)nn3c2)c1,-7.77 ± 4.5%
10,"CN1CCN(c2ccc3nc(-c4c(N)c5c(F)cccc5[nH]c4=O)[nH]c3c2)CC1 [Dovitinib (TKI-258, CHIR-258)]",16.9 ± 16%
11,COc1cc2ncnc(Nc3ccc(F)c(Cl)c3)c2cc1OCCCN1CCOCC1 [Gefitinib (ZD1839)],5.46 ± 21%
12,CO[C@@H](C(=O)N1Cc2[nH]nc(NC(=O)c3ccc(N4CCN(C)CC4)cc3)c2C1)c1ccccc1,24.2 ± 6.1%
13,NC(=O)c1ncn([C@@H]2O[C@H](CO)[C@@H](O)[C@H]2O)c1N [AICAR (Acadesine)],-1.92 ± 11%
14,CC(C)n1nc(-c2ccc3oc(N)nc3c2)c2c(N)ncnc21,-2.53 ± 6.7%
15,O=C1N=C(NCc2cccs2)S/C1=C\c1ccc2ncccc2c1,8.12 ± 4.7%
16,C[C@]1(O)C[C@@H](c2nc(-c3ccc4ccc(-c5ccccc5)nc4c3)c3c(N)nccn32)C1 [OSI-906 (Linsitinib)],-6.09 ± 6%
17,C[C@H](Nc1ncnc2nc[nH]c12)c1cc2cccc(Cl)c2c(=O)n1-c1ccccc1,-9.85 ± 5.9%
18,Cc1cc(O)c2c(c1)C(=O)c1cccc(O)c1C2=O [Chrysophanic Acid],6.22 ± 14%

row,Compound,percent reduction in TR-FRET probe signal
1,CN(C)CCOc1ccc(-c2nc(-c3ccncc3)c(-c3ccc4c(c3)CC/C4=N\O)[nH]2)cc1,3.05 ± 12%
2,C[C@H](NC(=O)/C(C#N)=C/c1cccc(Br)n1)c1ccccc1,-10.8 ± 3.7%
3,COc1cc2ncnc(Nc3ccc(F)c(Cl)c3)c2cc1NC(=O)/C=C/CN1CCCCC1,-9.62 ± 5%
4,CC(C)NC[C@@H](C(=O)N1CCN(c2ncnc3c2[C@H](C)C[C@H]3O)CC1)c1ccc(Cl)cc1,11.4 ± 8.1%
5,COc1c(C)c(C(=O)c2ccc(N)c(C(=O)[O][Na])c2)n2ccccc12,6.59 ± 7.5%
6,Cn1cc(-c2ccc3ncc(Cc4ccc5ncccc5c4)n3n2)cn1,4.34 ± 8.7%
7,CCCNC(=O)c1cn2ncnc(Nc3cc(C(=O)NC4CC4)ccc3C)c2c1C,10.5 ± 8.4%
8,CC(C)Nc1cc(-c2c[nH]c(C(=O)N[C@H](CO)c3cccc(Cl)c3)c2)c(Cl)cn1,0.153 ± 2.1%
9,Cc1nc(N)sc1-c1ccnc(Nc2ccc(N3CCOCC3)cc2)n1,10.3 ± 6.7%
10,O=c1cc(-c2cccc3c2Sc2ccccc2S3)oc(N2CCOCC2)c1,-8.85 ± 7.2%
11,COc1cc(CCc2cc(NC(=O)c3ccc(N4C[C@@H](C)N[C@@H](C)C4)cc3)n[nH]2)cc(OC)c1,2.07 ± 10%
12,CCN(CCO)CCCOc1ccc2c(Nc3cc(CC(=O)Nc4cccc(F)c4)n[nH]3)ncnc2c1 [Barasertib (AZD1152-HQPA)],-5.79 ± 4.7%
13,COc1cc2ncnc(Nc3cccc(Cl)c3F)c2cc1OC(=O)N1CCN(C)C[C@H]1C,9.77 ± 13%
14,CNC(=O)c1c(F)cccc1Nc1nc(Nc2cc3c(cc2OC)CCN3C(=O)CN(C)C)nc2[nH]ccc12,-0.577 ± 11%
15,O=C(/C=C/c1ccc2ccccc2n1)c1ccncc1,-6.28 ± 6%
16,CC(C)n1nc(-c2cc3cc(O)ccc3[nH]2)c2c(N)ncnc21,5.23 ± 4.5%
17,Cc1c[nH]c(-c2cnc(NCCNc3ccc(C#N)cn3)nc2-c2ccc(Cl)cc2Cl)n1.Cl,-2.62 ± 8.5%
